Experimental data published in the supplement of paper PMC7866885, “A novel bicyclic 2,4-diaminopyrimidine inhibitor of Streptococcus suis dihydrofolate reductase” (PeerJ, 2021).
± gives the standard deviation.

Tested on: Streptococcus suis HE06
Test: percent growth relative to DMSO control; higher = less growth inhibition
Conditions: 10 µM; incubation time 18 h
Method: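 CLSI broth microdilution: 5x10^4 CFU of Streptococcus suis (strain P1/7 or HE06) incubated with 10 µM Pathogen Box compound in cation-adjusted Mueller Hinton broth, 37 °C, 5% CO2, 18 h. Growth read as OD600 and expressed as percent of the DMSO-treated control (100%); mean ± SD of three independent experiments.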

| Compound | percent growth [%] |
| --- | --- |
| Cc1[nH]c2ccccc2c1C(c1cccs1)N1CCN(C)CC1 (stereo not drawn) | 49 ± 25 |
| COC(=O)C1=C(C)NC(C)=C(C(=O)OC(C)C)C1c1cccc2nonc12 (stereo not drawn) | 73.1 ± 15 |
| CNCCC(Oc1ccc(C(F)(F)F)cc1)c1ccccc1 (stereo not drawn) | 104 ± 4 |
| CCOc1ccc2cc(-c3nn(C(C)(C)C)c(N)c3C(N)=O)cnc2c1 | 77.6 ± 17 |
| Cc1cc(O)nc(-n2nc(C)cc2C)n1 | 18.2 ± 21 |
| O[C@@H](c1cc(C(F)(F)F)nc2c(C(F)(F)F)cccc12)[C@H]1CCCCN1 | 94 ± 6.1 |
| O=C(c1ccco1)N(CCCn1ccnc1)c1nc2c(Cl)cccc2s1 | 36.6 ± 38 |
| Cc1cnc(CCNC(=O)c2cc(-c3ccc(Cl)cc3)cs2)[nH]1 | 80.7 ± 6.9 |
| CC(=O)NC[C@H]1CN(c2ccc(N3CCSCC3)c(F)c2)C(=O)O1 | 3.44 ± 3.9 |
| Cc1ccc(Oc2ccc(NC(=O)CNc3ccccc3N3CCCC3=O)cc2)cc1 | 86.9 ± 11 |
| CCOc1ccc(-c2nc(CNCCc3ccc(F)cc3)cs2)cc1 | 97.3 ± 4.6 |
| CCn1cnc2c(Nc3cc(F)cc(F)c3)nc(C#N)nc21 | 116 ± 30 |
| C[C@H](c1ccc2c(c1)CCCC2)N(C)c1ncc2c(N)nc(N)nc2n1 | 84.7 ± 9.1 |
| O=C(C1CCN(c2nnnn2-c2ccccc2)CC1)N1CCc2ccccc2C1 | 86.9 ± 28 |
| COc1cc(NC(=O)Cc2nn(C)c(=O)c3ccccc23)ccc1Cl | 82.8 ± 6.6 |
| O=C(Nc1ccccc1-c1nc2c(C(=O)O)cccc2o1)c1ccccc1 | 68.4 ± 14 |
| O=C1N(Cc2cc3ccccc3s2)CC2CN(Cc3ccccc3)CCN12 (stereo not drawn) | 82.2 ± 8 |
| CC(C)(C)OC(=O)N1CCN(c2cc(-c3ccc(Oc4ccccc4)cc3)n[nH]2)CC1 | 89.6 ± 5.8 |
| CC(C)(C)OC(=O)N1CCC(Cn2nc(-c3cnc4ccccc4c3)c3c(N)ncnc32)CC1 | 88.2 ± 27 |

| Compound | percent growth [%] |
| --- | --- |
| CC(=O)NCC1CN(c2ccc(-c3ccc(CNCc4cn[nH]n4)cc3)c(F)c2)C(=O)O1 (stereo not drawn) | 0.542 ± 0.94 |
| CC(C)(C)c1cnc(NC(=O)c2ccccc2O)s1 | 19.7 ± 28 |
| COc1cccc(CC(=O)N2CCC(n3c(C)nc4ccc(F)cc43)CC2)c1 | 104 ± 52 |
| COc1ccc(-c2onc(C(F)(F)F)c2-c2ccc(Cl)cc2)c(O)c1 | 26.1 ± 45 |
| Nc1nc(N)c2c3c(sc2n1)CN(Cc1ccccc1)CC3 | 94.5 ± 3.1 |
| CC[C@H](CO)NCCN[C@H](CC)CO | 88.7 ± 6.4 |
| C[C@H](C(N)=O)N1CCCC[C@@H]1c1ccc(OCc2cccc(F)c2)cc1 | 125 ± 34 |
| Cc1cc(C)c2cc(C(=O)NC3CCCCCCC3)[nH]c2c1 | 90.5 ± 14 |
| CC1(COc2ccc(N3CCC(Oc4ccc(OC(F)(F)F)cc4)CC3)cc2)Cn2cc([N+](=O)[O-])nc2O1 (stereo not drawn) | 91.7 ± 9.5 |
| O=C(Nc1ccc2c(c1)B(O)OC2)c1ccccc1C(F)(F)F | 88.2 ± 15 |
| Nc1ncc(-c2cn[nH]c2)cc1-c1nc2cc(Cl)cnc2[nH]1 | 90.8 ± 5.4 |
| CC(C)(C)n1nc(-c2ccccc2)c2c(N)ncnc21 | 79.7 ± 12 |
| Brc1c(-c2ccc3c(c2)OCO3)nc2ncccn12 | 95.7 ± 6.9 |
| O=C1COCc2ccc(Br)cc2N1Cc1ccc(C(F)(F)F)cc1 | 84.3 ± 26 |
| CCS(=O)(=O)N(Cc1ccco1)Cc1cc2ccc(C)cc2nc1O | 90.6 ± 1.9 |
| COC(=O)Nc1nc2cc(C(=O)c3ccccc3)ccc2[nH]1 | 86 ± 8.2 |
| Nc1nccc2ccc(-c3ccc4nccn4c3)cc12 | 85.8 ± 25 |
| CNC(=O)c1cc(S(=O)(=O)N2CCN(c3ccccn3)CC2)cs1 | 79.7 ± 12 |
| Cc1ccc(-c2cc(C(=O)Nc3cccnc3)c3cc(Br)ccc3n2)cc1 | 99.1 ± 11 |
